Where “and” joins values, the source holds several entries; their conditions need not be identical. Equal entries are not always repeated. About 3,900 (1.1%) of roughly 360,000 compounds were called active. The entries come from a sample that favours actives as a whole. Values without a mark were called inactive.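 How the source made its calls: active means mean replicate inhibition score of at least 50 and every replicate individually at or above 50; inconclusive means only one of the two criteria met; inactive means mean below 50 and not all replicates reaching 50.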
assay: blockers of JRFL envelope-mediated fusion – HeLa-JRFL effector, CEM21 target cells, luciferase, primary screen (AID 651610); settings: HeLa-JRFL Env/CEM21 cell fusion, active compounds read high; at 12.3 µM unless noted;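 further: 0% = plate neutral controls and 100% = maraviroc near 300 nM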

With `CC(C)(C)c1ccc(CN2C(=O)CN=C(c3ccccc3)c3ccccc32)cc1` the inhibition was 86.8% (active).
For `CCCCCCCCCCCCn1ccc(=N)cc1`, the inhibition was 69% (active).
With `CCOC(=O)[C@@H]1[C@@H]2NC(=O)N[C@@]1(C)Oc1ccccc12` the inhibition was -2.84% [at 16.7 µM] and -0.731% [at 16.7 µM].
In the case of `CCC(C)(O)C(=O)OC1C(=O)OC2CC3C(C)=CC(=O)C(O)C3(C)C3C4(O)OCC23C1C(C)C4O` (stereo not given), the inhibition is reported as 75.7% (active).

Compared with `O=C1CC(=O)N(Cc2ccccc2)C(=O)N1CCCCCCN1C(=O)CC(=O)N(Cc2ccccc2)C1=O`, `O=C(c1ccccc1)C(O)(CN1CCCCC1)c1ccccc1` (stereo not given) is higher in inhibition: -2.61% for the first, 8.44% for the second.

First: O=S(=O)(c1ccccc1)N1CCC2CCNC2C1 (stereo not given)
Second: CS(=O)(=O)N1CCC2CCNC2C1 (stereo not given)
The inhibition of the first is lower: -11.9% for the first, -7.16% for the second.

First: Cc1cc(N2CCNC[C@@H]2C)ccc1N1CC[C@H](O)C1
Second: CC(=O)C1(O)CCC2C3CCC4=C(Cl)C(=O)CCC4(C)C3CCC21C (stereo not given)
The inhibition of the first is lower: 0.23% for the first, 16.9% for the second.

Compared with `C[C@H](CO)N1C[C@H](C)[C@H](CN(C)C(=O)Oc2ccc3ccccc3c2)OCc2cnnn2CCCC1=O`, `C[C@@H]1CN([C@H](C)CO)C(=O)CCCn2cc(nn2)CO[C@@H]1CN(C)C(=O)Oc1cccc2ccccc12` is higher in inhibition: -15.9% [at 16.7 µM] for the first, 0.664% [at 16.7 µM] for the second.

Compared with `O=C(O)[C@@H]1[C@@H](CO)[C@@H]2Cn3c(ccc(-c4ccccc4F)c3=O)[C@H]1N2C(=O)c1cccnc1`, `O=C(O)[C@H]1[C@H](CO)[C@H]2Cn3c(ccc(-c4ccccc4F)c3=O)[C@@H]1N2C(=O)c1cccnc1` is lower in inhibition: 1.12% [at 16.7 µM] for the first, -4.52% [at 16.7 µM] for the second.

`COC(=O)C[C@@H]1CC[C@@H]2NC[C@@H](O)COC[C@H]2O1` gave an inhibition of -11.9% [at 16.7 µM].
